Shown are actives, neighbours in structure and some others; about 7.7% of the full set was active somewhere.
Sm TGR inh: S. mansoni TGR enzyme inhibition; purified TGR, DTNB reduction, TNB absorbance 405 nm; Potency, µM (doses to about 114 µM), inactives show at the highest dose activity change, negative = inhibition, actives largely listed as inhibitors; 360,000 tested, 3% active; AID 485364; further: potency means the concentration at half of the fitted maximal effect; nearly all actives have a fitted effect of over 60% in size
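First, TGR (20 nM dispensed) and NADPH were mixed with compound. Second, a 15 min room-temperature incubation followed. Third, further NADPH and then DTNB were added to start the reaction. Finally, TNB absorbance was monitored kinetically.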
HCMV inh: blocks human cytomegalovirus replication; HFF cells, HCMV-luciferase reporter, 72 h; active compounds read low; activity change, negative = inhibition, % at 57.5 µM; 410,000 tested, 4.5% active; in the data active means activity change below about -60%; inconclusive means no clear call, values can overlap the other calls; inactive means above about -39%
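Two compound doses tested in HFFs infected with HCMV-luciferase, MOI 1 PFU/cell, 72 h at 37C. Lysate luminescence read with OneGlo; data normalized against buffer-only and 10uM Salinomycin inhibitor controls.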
RE007 growth inh: less growth of the S. pombe RE007 Vpr strain; S. pombe RE007 Vpr strain, BacTiter-Glo ATP luminescence, 24 h; 360,000 tested, 0.21% active; Potency, µM (series often up to 92.2 µM), for the others: at the highest dose activity change, negative = less growth, most hits filed as inhibitors; AID 651644; active means well fitted falling curve with a large enough effect; inconclusive means small, poorly fitted or top-dose-only effect; inactive means no such curve, though single readings can be large or run the other way; further: potency means the concentration at half of the fitted maximal effect; nearly all actives have a fitted effect of over 50% in size
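Fission yeast RE007 carrying one integrated HIV-1 vpr copy, seeded at OD 0.01 in PMG+AL medium with 23 nL pinned compound. Grown 24 h at 30 degrees; viability read by BacTiter-Glo luminescence after 5 min.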
TbPYK inhibitor: blocks Trypanosoma brucei pyruvate kinase; TbPYK enzyme, Kinase-Glo Plus ATP luminescence, 45 min; Potency, µM (series often up to 76.8 µM), for inactives: at the highest dose activity, negative = inhibition, most hits filed as inhibitors; 410,000 tested, 0.12% active; AID 624173; further: potency means the concentration at half of the fitted maximal effect; nearly all actives have a fitted effect of over 50% in size
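Screened from lowest to highest concentration, compounds were pinned into TbPYK/substrate mixtures, and ADP (130 uM final) was added. Plates sat at room temperature for 45 min prior to Kinase-Glo Plus detection by luminescence.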
FMDV inh: foot and mouth disease virus antiviral activity. 410,000 tested, 1.2% active. FMDV antiviral cell-based qHTS. Potency, µM (top dose mostly 57.9 µM), for inactives: at the top dose activity change, negative = inhibition, usual class: inhibitors; calls by dose curve; tested in HEK293T cells; further: read-out not given here; potency means the concentration at half of the fitted maximal effect; nearly all actives have a fitted effect of over 45% in size
FBPA Giardia inh: Giardia lamblia aldolase inhibition; A8B2U2; purified Giardia FBPA; Potency, µM (highest dose often 59.6 µM), inactives show at the top dose activity, negative = inhibition, most hits filed as inhibitors; 290,000 tested, 0.71% active; AID 2451; further: potency means the concentration at half of the fitted maximal effect; nearly all actives have a fitted effect of over 55% in size
Target sequence (A8B2U2 whole entry, looked up): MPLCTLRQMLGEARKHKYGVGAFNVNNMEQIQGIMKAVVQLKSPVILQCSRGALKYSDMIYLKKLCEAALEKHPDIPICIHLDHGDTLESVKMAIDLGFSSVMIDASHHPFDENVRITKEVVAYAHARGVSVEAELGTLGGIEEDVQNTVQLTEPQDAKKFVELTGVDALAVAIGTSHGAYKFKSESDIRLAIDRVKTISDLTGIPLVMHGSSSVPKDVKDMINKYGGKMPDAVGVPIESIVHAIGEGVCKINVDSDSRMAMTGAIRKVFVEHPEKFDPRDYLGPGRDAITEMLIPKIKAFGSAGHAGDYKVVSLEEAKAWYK
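Giardia FBPA (40 nM reagent) was preincubated 10 min at RT with compound (up to 57.5 uM final), then substrate plus GAPDH/TPI/NAD/arsenate coupling system with diaphorase/resazurin was added; resorufin fluorescence (525/598 nm) was read after 20 min.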
* = called active by the depositor; ? = inconclusive; · = no result given. Unless noted, the call rests on the fitted dose curve; in most records, active means well fitted curve in the direction sought with a large enough effect; inconclusive means small, poorly fitted or top-dose-only effect, or another doubt; inactive means no such curve, though single readings can be large; an effect the other way counts as inactive or inconclusive. On the % scale 0 is the no-effect control and ±100 the full control effect.

SMILES	Sm TGR inh	HCMV inh	RE007 growth inh	TbPYK inhibitor	FMDV inh	FBPA Giardia inh
C=C1N(S(=O)(=O)C(F)(F)F)CCC12CN(Cc1ccccc1)c1ccccc12 (stereo not given)	·	4	·	·	·	·
CCc1ccc(C2CC(=O)c3c([nH]c(C(=O)OCCOc4ccccc4)c3C)C2)cc1 (stereo not given)	7%	-73*	·	-5%	?	·
CC1=CC(C)(C)Nc2ccc(OC(=O)CN3C(=O)c4cccc5cccc(c45)C3=O)cc21	?	-78*	-19%	?	?	?
CCN(CC(=O)Nc1ccccc1OC)C(=O)c1ccc(NS(=O)(=O)c2ccc(C(C)=O)cc2)cc1	-21%	29	-13%	2%	158µM*	·
CC(C)(C)OC(=O)N1CCc2nc3ccccc3c(N)c2C1=O	·	-10	·	·	·	·
CC1Cc2cc(S(=O)(=O)N3CCN(c4ccc(Cl)cc4)CC3)ccc2N1C(=O)C1CC1 (stereo not given)	-5%	-26	10%	-14%	?	5%
Cc1cc(Nc2cccc(Cl)c2)nc2ccc(NC(=O)Cc3ccc(Cl)cc3)cc12	8%	-104*	·	4%	-29%	·
Cc1cc2c(cc1C)C(=O)C(Br)=C(N)C2=O	·	-33	?	-5%	25%	·
CCC(=O)N[C@@H]1c2ccccc2C2(CCN(Cc3ccccn3)CC2)[C@H]1OC	·	·	·	·	-15%	·
CCCC(=O)NC(Nc1c(C)n(C)n(-c2ccccc2)c1=O)C(Cl)(Cl)Cl (stereo not given)	·	-36	12%	0%	-2%	6%
CCOc1cc(C2C(C(N)=O)=C(C)Nc3ncnn32)cc(Br)c1O (stereo not given)	-10%	-3	·	-3%	4%	·
CON(C)S(=O)(=O)c1cccc(C(=O)NC2CCSc3ccccc32)c1 (stereo not given)	-3%	-74*	12%	-2%	18%	-8%
O=C(Nc1nc(-c2ccc(Cl)s2)cs1)c1cccs1	-13%	-1	?	-9%	37%	-13%
COc1ccc(S(=O)(=O)N2CCCN(CC(=O)Nc3ccc(OC)c(Cl)c3)CC2)cc1	32µM*	16	32%	-4%	-7%	-25%
CCc1nn(CC(=O)NCCN2CCN(C)CC2)c(=O)c2cc3occc3n12	0%	-104*	12%	0%	-18%	-3%
COc1ccc(S(=O)(=O)NN(C)C)cc1N(C)S(=O)(=O)c1ccc(Cl)cc1	5%	-64*	15%	1%	-7%	7%
CCOC(=O)N1CCC(N2Cc3cccc(C(=O)Nc4ccc(F)cc4)c3C2=O)CC1	1%	-102*	12%	1%	-15%	-5%
CSc1ccccc1NC(=O)CN(C)CC(=O)c1[nH]c(C)c(C(C)=O)c1C	·	29	-16%	-10%	35µM*	·
Cc1cc(C)c(NC(=O)/C=C\C(=O)O)c(Cl)c1	35µM*	-14	6%	-18%	-8%	15%
COc1cccc(CNC(=O)c2c3c(nc4ccccc24)C(=O)N(C2CCCCC2)C3)c1	2%	10	·	-1%	-22%	·
CN(Cc1ccco1)c1ncncc1-c1cccnc1	·	·	·	·	-12%	?
O=C(CNc1cccc2ccccc12)N/N=C/c1ccc([N+](=O)[O-])o1	?	-95*	-8%	3%	0%	?
COc1ccc(CCNC(=O)NC2CCCCC2)cc1OC	2%	25	14%	5%	23%	0%
CCNc1ncc2nc(-c3ccc(Cl)cc3)c(=O)n(Cc3cccs3)c2n1	·	·	·	·	8%	0%
CC(=NNC(=S)N1CCN(c2ccccn2)CC1)c1ccccn1	·	-14	-16%	-19%	-9%	·
